Inconclusive results are not listed. Where a call stands in place of a potency, no number is given. Active and inactive are the calls of the source. The call rests on the fitted dose curve; in most records, active means well fitted curve in the direction sought with a large enough effect; inconclusive means small, poorly fitted or top-dose-only effect, or another doubt; inactive means no such curve, though single readings can be large; an effect the other way counts as inactive or inconclusive.

Tyrosine-protein kinase Yes (Homo sapiens), sequence (P07947 whole entry, looked up): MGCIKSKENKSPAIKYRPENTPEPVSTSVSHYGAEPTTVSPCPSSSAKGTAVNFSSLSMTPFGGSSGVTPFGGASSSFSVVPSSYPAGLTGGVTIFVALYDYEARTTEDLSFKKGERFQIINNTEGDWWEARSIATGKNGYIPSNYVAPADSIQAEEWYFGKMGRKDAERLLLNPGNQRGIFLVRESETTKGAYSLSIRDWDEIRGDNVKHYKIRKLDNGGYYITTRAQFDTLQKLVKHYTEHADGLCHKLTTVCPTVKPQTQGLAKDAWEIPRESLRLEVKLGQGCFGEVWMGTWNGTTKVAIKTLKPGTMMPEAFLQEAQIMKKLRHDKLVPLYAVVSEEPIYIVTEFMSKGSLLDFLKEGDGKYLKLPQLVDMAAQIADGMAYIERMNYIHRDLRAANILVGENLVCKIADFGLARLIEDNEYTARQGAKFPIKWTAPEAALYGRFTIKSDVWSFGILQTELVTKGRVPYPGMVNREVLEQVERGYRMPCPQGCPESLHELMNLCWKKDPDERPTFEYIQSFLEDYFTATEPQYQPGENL

Test system in one assay: not listed separately
The assay can be described thus: Cell Proliferation Assay against the TMD8 Cell Line (Caspase readout at 8 hrs) (AID 651713). Particulars: TMD8 lymphoma cells, caspase activation luminescence; series mostly up to 46.1 µM. In short, it runs like this: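 Seed log-phase TMD8 cells, add compound by pin tool, incubate 8 h at 37C under 5% CO2, equilibrate to room temperature, add Caspase-Glo, wait 15 min, read luminescence; percent activity uses DMSO and 9.2 uM bortezomib controls.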
For `CCC(C)n1ncn(-c2ccc(N3CCN(c4ccc(OC[C@H]5CO[C@](Cn6cncn6)(c6ccc(Cl)cc6Cl)O5)cc4)CC3)cc2)c1=O` (some centres undefined), the Potency entry is “inactive”. On the same count and under the same terms, in the case of `O=C(NOC[C@H](O)CO)c1ccc(F)c(F)c1Nc1ccc(I)cc1F` it was “inactive”.

Consider `C[C@]12CC[C@H](O)CC1=CC[C@@H]1[C@H]2CC[C@]2(C)C(c3cccnc3)=CC[C@H]12`, for which the Potency entry is “inactive”. Regarding `Cc1c(C)c2c(c(C)c1O)CCC(C)(COc1ccc(CC3SC(=O)NC3=O)cc1)O2` (centres undefined), the Potency result was “inactive”. `COc1cc(Nc2ncc3c(n2)-c2ccc(Cl)cc2C(c2c(F)cccc2OC)=NC3)ccc1C(=O)O`: the Potency entry is “inactive”.

Take `COc1ccccc1-c1cccc(-c2c(O)c3cc(C#N)c(Cl)cc3[nH]c2=O)c1`: the Potency result is “inactive”. Consider `C/C(=C\C(=O)Nc1ccccc1C(=O)O)c1ccc2ccccc2c1`, for which the Potency entry is “inactive”.

For the molecule `C[C@]1(c2nc3c(C(N)=O)cccc3[nH]2)CCCN1`, the Potency entry was “inactive”. Regarding `O=C(c1cc(Cc2n[nH]c(=O)c3ccccc23)ccc1F)N1CCN(C(=O)C2CC2)CC1`, the Potency result is “inactive”. Regarding `CN(C)c1ccc(Nc2nc(N)n(C(=O)c3c(F)cccc3F)n2)cc1`, the Potency result is “inactive”. On the same count and under the same terms, in the case of `COc1cc(F)c(F)c(Nc2ccc(I)cc2F)c1NS(=O)(=O)C1(C[C@H](O)CO)CC1` it was “inactive”; in that of `Cc1ccc(-n2nc(C(C)(C)C)cc2NC(=O)Nc2ccc(OCCN3CCOCC3)c3ccccc23)cc1`, “inactive”; in that of `Cc1cc(SCc2sc(-c3ccc(C(F)(F)F)cc3)nc2C)ccc1OCC(=O)O`, “inactive”.

Consider `CN(C)C(=O)c1ccc(S(=O)(=O)c2ccc(NC(=O)[C@@](C)(O)C(F)(F)F)c(Cl)c2)cc1`, for which the Potency entry was “inactive”. Turning to `COc1cc2nccc(Oc3ccc(NC(=O)NC4CC4)c(Cl)c3)c2cc1C(N)=O`, the Potency result was “inactive”. On to `Cc1c(CCOc2ccc(C(=O)O)cc2)c2cc(Cl)ccc2n1C(c1ccccc1)c1ccccc1`, for which the Potency result was “inactive”. On the same count and under the same terms, to `Cc1cc([C@@H](C)Nc2ccccc2C(=O)O)c2nc(N3CCOCC3)cc(=O)n2c1` belongs “inactive”; to `C#Cc1cccc(Nc2ncnc3cc(OCCOC)c(OCCOC)cc23)c1`, “inactive”.

Consider `CC(=O)NC(C)c1ccc(Oc2ccc(OC(C)C)cc2)cc1` (centres undefined), for which the Potency result is “inactive”. For `Cc1cc(C=c2sc3nc4ccccc4n3c2=O)c(C)n1-c1ccccc1`, the Potency entry was “inactive”. Regarding `CCCS(=O)(=O)Nc1ccc(F)c(C(=O)c2c[nH]c3ncc(Cl)cc23)c1F`, the Potency result is “inactive”.

In the case of `O=C(O)c1ccc(-c2c[nH]c3ccc(-c4ccccc4)cc23)cc1C1CCCC1`, the Potency result was “inactive”. Regarding `CCCn1c(=O)c2[nH]c(C34CC5CC3C[C@@H](C5)C4)nc2n(CCC)c1=O`, the Potency result was “inactive”. In the case of `CC[C@H](Nc1ncnc2nc[nH]c12)c1nc2cccc(F)c2c(=O)n1-c1ccccc1`, the Potency result is “inactive”. In the case of `Cc1cc2c(F)c(Oc3ncnn4cc(OC[C@@H](C)O)c(C)c34)ccc2[nH]1`, the Potency result was “inactive”. Turning to `CC(C)(C)OC(=O)CN(Cc1ccc(Cl)cc1)Cc1ccc([N+](=O)[O-])s1`, the Potency result is “inactive”.

Another assay has as its target Tyrosine-protein kinase Yes (Homo sapiens) (UniProt P07947). The assay is described as follows: qHTS for small molecule inhibitors of Yes1 kinase: Primary Screen (AID 686947). Further: nearly all actives have a fitted effect of over 60% in size. Further: potency means the concentration at half of the fitted maximal effect. As to conditions: Yes1 kinase biochemical qHTS inhibition; series mostly up to 76.9 µM. In short, it runs like this:
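Yes1 (4 nM) preincubated 20 min with compound, then 60 min room-temperature reaction with 0.1 mM ATP and 0.3 mg/mL poly(E4Y) in pH 7.5 Tris, 10 mM MgCl2. ADP measured by ADP-Glo luminescence, normalised to enzyme/no-enzyme controls.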
On the technique in general: In qHTS, concentration-response curves come from the screen itself.
On to `S=C(NCc1ccc2c(c1)OCO2)N1CCN(c2ncnc3c2oc2ccccc23)CC1`, for which the Potency entry was “inactive”.

Consider `CCC(C)n1ncn(-c2ccc(N3CCN(c4ccc(OC[C@H]5CO[C@](Cn6cncn6)(c6ccc(Cl)cc6Cl)O5)cc4)CC3)cc2)c1=O` (some centres undefined), for which the Potency entry was “inactive”. Consider `O=C(NOC[C@H](O)CO)c1ccc(F)c(F)c1Nc1ccc(I)cc1F`, for which the Potency entry was “inactive”. In the case of `C[C@]12CC[C@H](O)CC1=CC[C@@H]1[C@H]2CC[C@]2(C)C(c3cccnc3)=CC[C@H]12`, the Potency result is “inactive”. For `Cc1c(C)c2c(c(C)c1O)CCC(C)(COc1ccc(CC3SC(=O)NC3=O)cc1)O2` (centres undefined), the Potency result was “inactive”.

In the case of `Oc1cccc(-c2nc(N3CCOCC3)c3oc4ncccc4c3n2)c1`, the Potency entry is “inactive”. Still for that read-out and setting: to `COc1cc(Nc2ncc3c(n2)-c2ccc(Cl)cc2C(c2c(F)cccc2OC)=NC3)ccc1C(=O)O` belongs 21.8 nM (active). Regarding `Cc1ccccc1C(C(=O)NC1CCCC1)N(C(=O)Cn1cnc2ccccc21)c1cccc(F)c1` (centres undefined), the Potency result was “inactive”.

Regarding `COc1ccccc1-c1cccc(-c2c(O)c3cc(C#N)c(Cl)cc3[nH]c2=O)c1`, the Potency result is “inactive”. On the same count and under the same terms, in the case of `C/C(=C\C(=O)Nc1ccccc1C(=O)O)c1ccc2ccccc2c1` it was “inactive”; in that of `C[C@]1(c2nc3c(C(N)=O)cccc3[nH]2)CCCN1`, “inactive”. As for `O=C(c1cc(Cc2n[nH]c(=O)c3ccccc23)ccc1F)N1CCN(C(=O)C2CC2)CC1`, the Potency result was “inactive”. `CN(C)c1ccc(Nc2nc(N)n(C(=O)c3c(F)cccc3F)n2)cc1`: the Potency was 772 nM (active). In the case of `Cc1cc(SCc2sc(-c3ccc(C(F)(F)F)cc3)nc2C)ccc1OCC(=O)O`, the Potency entry is “inactive”. Regarding `CCC(C)(C)C(=O)O[C@H]1C[C@@H](C)C=C2C=C[C@H](C)[C@H](CC[C@@H]3C[C@@H](O)CC(=O)O3)[C@H]21`, the Potency result is “inactive”. As for `O=C(Nc1cccnc1)N1CCC(Cc2cccc(Oc3ccc(C(F)(F)F)cn3)c2)CC1`, the Potency result is “inactive”.

On to `CN(C)C(=O)c1ccc(S(=O)(=O)c2ccc(NC(=O)[C@@](C)(O)C(F)(F)F)c(Cl)c2)cc1`, for which the Potency result is “inactive”.

For `COc1cc2nccc(Oc3ccc(NC(=O)NC4CC4)c(Cl)c3)c2cc1C(N)=O`, the Potency is 3450 nM (active).

As for `Cc1cc([C@@H](C)Nc2ccccc2C(=O)O)c2nc(N3CCOCC3)cc(=O)n2c1`, the Potency entry was “inactive”. Same read-out and setting: in the case of `COc1cccc2cc(-c3nc(C4CCC(C(=O)O)CC4)n4ncnc(N)c34)[nH]c12` (centres undefined) it was 68.8 nM (active).

Turning to `Cc1cc(C=c2sc3nc4ccccc4n3c2=O)c(C)n1-c1ccccc1`, the Potency result is “inactive”.

Regarding `CCOc1ccn(-c2ccc(F)cc2)c(=O)c1C(=O)Nc1ccc(Oc2ccnc(N)c2Cl)c(F)c1`, the Potency is 1940 nM (active). Still for that read-out and setting: in the case of `CCCS(=O)(=O)Nc1ccc(F)c(C(=O)c2c[nH]c3ncc(Cl)cc23)c1F` it was 173 nM (active); in that of `COc1ccc(COc2cc3oc(=O)c4cc(C(C)O)ccc4c3cc2OC)cc1` (centres undefined), “inactive”. As for `O=C(O)c1ccc(-c2c[nH]c3ccc(-c4ccccc4)cc23)cc1C1CCCC1`, the Potency is 1540 nM (active). For `CCCn1c(=O)c2[nH]c(C34CC5CC3C[C@@H](C5)C4)nc2n(CCC)c1=O`, the Potency entry is “inactive”. With `O=C(Nc1ccc(F)c(C(F)(F)F)c1)Nc1nnc(-c2ccncc2)s1`, the Potency entry was “inactive”. With `CC[C@H](Nc1ncnc2nc[nH]c12)c1nc2cccc(F)c2c(=O)n1-c1ccccc1`, the Potency entry is “inactive”.

The values above are taken from PubChem BioAssay (NCATS).
